Reference: PubChem BioAssay
For some of these results: Results with a measured potency or affinity are listed apart. Calls of active or inactive are those of the source. Unless noted, the rule behind the calls is not given here. Non-standard residues stand in square brackets, D forms with d. Residues, ends and D or L forms follow the SMILES beside them. *: point of attachment. Butanoyl(4-(4-HOPh)) = O=C(CCCc1ccc(O)cc1)*

Tests used:
[1] = antimalarial activity against Dd2 strain (AID 2302;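 active = growth inhibition above 50% at the single 2 µM test dose, taken to imply half-maximal potency below 2 µM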;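 note: 0% = DMSO untreated growth and 100% = chloroquine plus artemisinin killed control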); settings: P. falciparum Dd2 in RBCs, LDH growth readout, 72 h; at 2 µM; active compounds read high
[2] = human hepatoma cell viability loss – ATP luminescence, cytotoxicity control for P. falciparum antimalarial project, primary screen (AID 2303;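 active = inhibition above 50%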;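 note: 0% = DMSO wells and 100% = digitonin-killed cells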); settings: HepG2 viability, 24-48 h, at 10 µM, active compounds read high
[3] = target: L-lactate dehydrogenase (Plasmodium falciparum (isolate CDC / Honduras)) (UniProt Q27743); assay: PfLDH activity inhibition – cell lysate, 3D7 strain, counter-screen for P. falciparum growth inhibition project (AID 2304);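 note: 0% = vehicle and 100% = reference inhibitor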; settings: P. falciparum 3D7 crude extract, LDH APAD/NBT absorbance; at 2 µM; active compounds read high
Chain of L-lactate dehydrogenase (Plasmodium falciparum (isolate CDC / Honduras)) (Q27743 whole entry, looked up): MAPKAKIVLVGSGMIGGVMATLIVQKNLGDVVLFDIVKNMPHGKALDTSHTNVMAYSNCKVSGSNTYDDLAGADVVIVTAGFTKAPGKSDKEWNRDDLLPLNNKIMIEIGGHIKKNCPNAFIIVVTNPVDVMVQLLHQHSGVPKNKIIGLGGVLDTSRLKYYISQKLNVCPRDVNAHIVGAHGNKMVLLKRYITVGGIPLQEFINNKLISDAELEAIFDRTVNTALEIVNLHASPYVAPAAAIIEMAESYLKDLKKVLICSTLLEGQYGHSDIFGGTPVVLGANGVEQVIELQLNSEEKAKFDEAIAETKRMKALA

[4] = inhibition of 3D7 malaria parasite growth – strain 3D7 (AID 2306);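 note: 0% = DMSO wells and 100% = chloroquine plus artemisinin control wells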; settings: P. falciparum 3D7 erythrocytic growth, LDH absorbance, 72 h; at 2 µM; active compounds read high
[5] = target: Calcium-dependent protein kinase 1 (Plasmodium falciparum (isolate 3D7)) (UniProt P62344); assay: PfCDPK1 kinase inhibitors, biochemical, TCAMS library (AID 1159585; cut-off not given, nearly all actives have IC50 up to about 0.98 µM;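 note: inhibitors leave more ATP so luminescence rises with inhibition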); settings: recombinant PfCDPK1, Kinase-Glo ATP depletion luminescence
Chain of Calcium-dependent protein kinase 1 (Plasmodium falciparum (isolate 3D7)) (P62344 whole entry, looked up): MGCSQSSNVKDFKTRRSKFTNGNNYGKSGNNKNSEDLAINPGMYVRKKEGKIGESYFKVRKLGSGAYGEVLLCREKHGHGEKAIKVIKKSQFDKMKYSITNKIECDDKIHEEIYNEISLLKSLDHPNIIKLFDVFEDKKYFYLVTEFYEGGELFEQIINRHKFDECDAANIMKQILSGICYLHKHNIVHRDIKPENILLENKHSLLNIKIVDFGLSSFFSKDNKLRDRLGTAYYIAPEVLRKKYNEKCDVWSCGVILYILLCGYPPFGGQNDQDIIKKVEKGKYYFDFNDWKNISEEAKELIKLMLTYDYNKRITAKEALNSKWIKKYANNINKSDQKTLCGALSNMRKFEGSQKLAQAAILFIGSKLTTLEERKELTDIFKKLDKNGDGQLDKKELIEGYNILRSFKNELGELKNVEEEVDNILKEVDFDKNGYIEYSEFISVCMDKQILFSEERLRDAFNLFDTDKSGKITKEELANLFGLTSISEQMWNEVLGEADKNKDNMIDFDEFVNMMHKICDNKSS

[6] = target: Plasmodium falciparum protein kinase 6 (PK6, PF3D7_1337100) (UniProt Q8IDW1); assay: PfPK6 kinase inhibitors, biochemical, TCAMS library (AID 1159586); settings: recombinant PfPK6, Kinase-Glo ATP depletion luminescence
Chain of Plasmodium falciparum protein kinase 6 (PK6, PF3D7_1337100) (Q8IDW1 1-305): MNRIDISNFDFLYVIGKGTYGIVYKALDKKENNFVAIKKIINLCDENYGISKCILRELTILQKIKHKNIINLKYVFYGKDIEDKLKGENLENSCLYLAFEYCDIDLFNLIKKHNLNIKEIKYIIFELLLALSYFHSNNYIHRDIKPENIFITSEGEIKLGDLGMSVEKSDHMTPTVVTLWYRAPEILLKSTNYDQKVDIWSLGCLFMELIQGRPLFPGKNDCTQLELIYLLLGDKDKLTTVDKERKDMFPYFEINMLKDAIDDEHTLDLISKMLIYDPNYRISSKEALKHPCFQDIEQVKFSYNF

[7] = target: Protein kinase 7 (PK7), Plasmodium falciparum 3D7 (PF3D7_0213400) (UniProt Q7YTF7); assay: inhibition of Plasmodium PK7 catalytic activity – biochemical, TCAMS antimalarial set, Kinase-Glo luminescence (AID 1159587); settings: recombinant PfPK7, Kinase-Glo ATP depletion luminescence
Chain of Protein kinase 7 (PK7), Plasmodium falciparum 3D7 (PF3D7_0213400) (Q7YTF7 1-343): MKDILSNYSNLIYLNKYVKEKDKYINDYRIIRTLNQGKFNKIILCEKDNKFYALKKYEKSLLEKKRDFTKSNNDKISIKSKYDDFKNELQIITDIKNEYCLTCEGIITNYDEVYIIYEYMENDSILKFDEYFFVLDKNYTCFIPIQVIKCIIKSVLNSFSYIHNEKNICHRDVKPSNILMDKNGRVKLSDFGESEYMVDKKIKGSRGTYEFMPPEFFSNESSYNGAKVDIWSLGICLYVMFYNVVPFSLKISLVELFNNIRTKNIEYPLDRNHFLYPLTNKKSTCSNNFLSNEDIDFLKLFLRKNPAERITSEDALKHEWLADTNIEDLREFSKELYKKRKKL

[8] = target: Calcium-dependent protein kinase 4 (Plasmodium falciparum (isolate 3D7)) (UniProt Q8IBS5); assay: PfCDPK4 kinase inhibitors, biochemical, TCAMS library (AID 1159588; cut-off not given, nearly all actives have IC50 up to about 0.91 µM); settings: recombinant PfCDPK4, Kinase-Glo ATP depletion luminescence
Chain of Calcium-dependent protein kinase 4 (Plasmodium falciparum (isolate 3D7)) (Q8IBS5 whole entry, looked up): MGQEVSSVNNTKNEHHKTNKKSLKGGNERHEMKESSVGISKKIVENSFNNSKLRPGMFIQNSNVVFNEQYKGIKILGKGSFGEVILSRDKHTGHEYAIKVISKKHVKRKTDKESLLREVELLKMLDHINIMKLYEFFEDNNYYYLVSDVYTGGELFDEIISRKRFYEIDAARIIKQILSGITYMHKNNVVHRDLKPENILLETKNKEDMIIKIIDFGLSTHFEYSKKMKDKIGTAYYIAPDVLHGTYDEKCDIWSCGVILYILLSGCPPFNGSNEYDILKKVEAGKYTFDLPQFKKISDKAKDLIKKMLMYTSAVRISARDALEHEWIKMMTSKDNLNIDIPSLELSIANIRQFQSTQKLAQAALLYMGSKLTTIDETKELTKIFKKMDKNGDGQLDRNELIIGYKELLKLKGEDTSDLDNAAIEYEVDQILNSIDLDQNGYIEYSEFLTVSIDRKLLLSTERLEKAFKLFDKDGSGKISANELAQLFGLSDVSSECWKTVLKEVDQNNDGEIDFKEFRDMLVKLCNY

Nc1nc(N)c2c(ccc3c2ccn3CC2CC2)n1
active: growth inhibition [4] 96%
inactive: growth inhibition [1] 3% | inhibition [2] 46% | inhibition [3] -4% | outcome [5] | outcome [6] | outcome [7] | outcome [8]

CCc1cccc(OCCCON2C(N)=NC(N)=NC2(C)C)c1
inactive: inhibition [3] 5% | outcome [5] | outcome [6] | outcome [7] | outcome [8]
active: growth inhibition [1] 94% | inhibition [2] 63% | growth inhibition [4] 95%

COc1ccc2nccc([C@@H](O)CN3CCC(NCc4ccc5c(c4)NC(=O)CO5)CC3)c2c1
active: growth inhibition [4] 99%
inactive: growth inhibition [1] 6% | inhibition [2] 1% | inhibition [3] 5% | outcome [5] | outcome [6] | outcome [7] | outcome [8]

O=[N+]([O-])c1ccccc1C=NNc1ccnc2cc(Cl)ccc12
active: growth inhibition [1] 89% | growth inhibition [4] 101%
inactive: inhibition [2] -5% | inhibition [3] 3% | outcome [5] | outcome [6] | outcome [7] | outcome [8]

c1ccc(CNCCn2c(-c3ccc4c(c3)CCO4)nc3c(N4CCCC4)cccc32)cc1
inactive: inhibition [2] 9% | inhibition [3] -4% | outcome [5] | outcome [6] | outcome [7] | outcome [8]
active: growth inhibition [1] 85% | growth inhibition [4] 82%

CC(C)CNC(=O)c1cncc(-c2cccc(CNC3Cc4ccccc4C3)c2)c1
inactive: growth inhibition [1] 19% | inhibition [2] 4% | inhibition [3] 1% | outcome [5] | outcome [6] | outcome [7] | outcome [8]
active: growth inhibition [4] 100%

COc1ccccc1-c1cccc2c(NC(=O)Nc3ccc4nccc(N5CCN(C)CC5)c4c3)ccnc12
inactive: growth inhibition [1] 34% | inhibition [2] 3% | inhibition [3] 5% | outcome [5] | outcome [6] | outcome [7] | outcome [8]
active: growth inhibition [4] 94%

Cc1ccccc1C1CCN(C2CCC(NC(=O)C3=Cc4ccccc4OC3)CC2)CC1 (stereo not drawn)
active: growth inhibition [4] 91%
inactive: growth inhibition [1] 15% | inhibition [2] 26% | inhibition [3] -4% | outcome [5] | outcome [6] | outcome [7] | outcome [8]

c1cc(CN2CCc3ccccc3CC2)cc(-c2c[nH]c3nc(NC4CCCC4)ncc23)c1
active: growth inhibition [4] 99%
inactive: growth inhibition [1] 49% | inhibition [2] 31% | inhibition [3] -3% | outcome [5] | outcome [6] | outcome [7] | outcome [8]

CC(C)(C)c1ccc(CN(C[C@@H](O)CNS(=O)(=O)c2cc(Cl)cc(Cl)c2)C(C)(C)C)cc1
active: growth inhibition [1] 94% | inhibition [2] 74% | growth inhibition [4] 98%
inactive: inhibition [3] -8% | outcome [5] | outcome [6] | outcome [7] | outcome [8]

COc1ccc(Nc2nc(NCc3ccco3)c3ccccc3n2)cc1
active: growth inhibition [1] 76% | growth inhibition [4] 99%
inactive: inhibition [2] 38% | inhibition [3] -4% | outcome [5] | outcome [6] | outcome [7] | outcome [8]

CN=C(N)c1ccc(NC(=O)c2ccc(C(=O)Nc3ccc(C(N)=NC)cc3)cc2)cc1
active: growth inhibition [1] 91% | growth inhibition [4] 96%
inactive: inhibition [2] 6% | inhibition [3] 0% | outcome [5] | outcome [6] | outcome [7] | outcome [8]

Cc1cc(N)nc2ccc(-c3ccc(CCN)cc3)cc12
inactive: growth inhibition [1] 48% | inhibition [2] 31% | inhibition [3] -4% | outcome [5] | outcome [6] | outcome [7] | outcome [8]
active: growth inhibition [4] 101%

N#Cc1cccc(Nc2nccc(Nc3ccc(Oc4ccccc4)cc3)n2)c1
inactive: growth inhibition [1] 17% | inhibition [2] 12% | inhibition [3] -6% | outcome [5] | outcome [6] | outcome [7] | outcome [8]
active: growth inhibition [4] 94%

Clc1ccc(Cn2nc(Br)nc2Br)c(Cl)c1
active: growth inhibition [1] 96% | growth inhibition [4] 96%
inactive: inhibition [2] 4% | inhibition [3] 2% | outcome [5] | outcome [6] | outcome [7] | outcome [8]

CCCN1CCN(Cc2ccc(C(=O)Nc3ccc(Cl)cc3)cc2)CC1
inactive: growth inhibition [1] 14% | inhibition [2] 48% | inhibition [3] -2% | outcome [5] | outcome [6] | outcome [7] | outcome [8]
active: growth inhibition [4] 94%

COc1ccc(S(=O)(=O)Nc2ccc(C(=O)NCc3ccccc3C(F)(F)F)cc2)cc1N1CCN(CC2CC2)CC1
inactive: growth inhibition [1] 5% | inhibition [2] 27% | inhibition [3] -3% | outcome [5] | outcome [6] | outcome [7] | outcome [8]
active: growth inhibition [4] 92%

CN1CCC(C(=O)Nc2ccc(-c3cccc(-c4nc5ccc(F)cc5[nH]4)c3)cc2)CC1
active: growth inhibition [4] 101%
inactive: growth inhibition [1] 5% | inhibition [2] 19% | inhibition [3] 5% | outcome [5] | outcome [6] | outcome [7] | outcome [8]

CCC(NCc1ccc(-c2cncc(C(=O)NCC(C)C)c2)cc1)c1ccccc1 (stereo not drawn)
active: growth inhibition [4] 86%
inactive: growth inhibition [1] 8% | inhibition [2] 14% | inhibition [3] 2% | outcome [5] | outcome [6] | outcome [7] | outcome [8]

CC(C)C(C(=O)Nc1ccc(S(=O)(=O)N(C)C)cc1)c1ccc(Cl)cc1 (stereo not drawn)
active: growth inhibition [1] 98% | growth inhibition [4] 100%
inactive: inhibition [2] 27% | inhibition [3] -2% | outcome [5] | outcome [6] | outcome [7] | outcome [8]

CN(Cc1ccc(-c2ccc(C(F)(F)F)cc2)cc1)C(=O)Cn1c(CCc2cccc(F)c2F)cc(=O)c2ccc(OCC3CCCN3C)cc21 (stereo not drawn)
active: inhibition [2] 100% | growth inhibition [4] 87%
inactive: growth inhibition [1] 37% | inhibition [3] -6% | outcome [5] | outcome [6] | outcome [7] | outcome [8]

CCCCCN1CCCCC(NS(=O)(=O)c2ccc(C(=O)Nc3cccc(C(F)(F)F)c3)cc2)C1 (stereo not drawn)
active: growth inhibition [4] 93%
inactive: growth inhibition [1] 2% | inhibition [2] 14% | inhibition [3] -2% | outcome [5] | outcome [6] | outcome [7] | outcome [8]

N#Cc1ccc(CN2CCC(Oc3ccc(NC(=O)c4cccs4)cc3)CC2)cc1
active: growth inhibition [1] 82% | growth inhibition [4] 83%
inactive: inhibition [2] 10% | inhibition [3] -3% | outcome [5] | outcome [6] | outcome [7] | outcome [8]

CC(=O)Nc1ccc(C(=O)Nc2ccc(-c3cccc(-c4nc5ccc(C(F)(F)F)cc5[nH]4)c3)cc2)cn1
active: growth inhibition [1] 98% | growth inhibition [4] 102%
inactive: inhibition [2] 29% | inhibition [3] -2% | outcome [5] | outcome [6] | outcome [7] | outcome [8]

CC(C)(C)N1CCC(N(Cc2ccc(-c3ccc(C(F)(F)F)cc3)cc2)C(=O)Cn2c(CCc3cccc(F)c3F)cc(=O)c3cccnc32)CC1
inactive: inhibition [3] -1% | outcome [5] | outcome [6] | outcome [7] | outcome [8]
active: growth inhibition [1] 63% | inhibition [2] 100% | growth inhibition [4] 102%

O=C(Nc1ccc(-c2ccccc2)cc1)Nc1cccc(Cn2ncc(N3CCNCC3)c(Cl)c2=O)c1
active: growth inhibition [1] 59% | growth inhibition [4] 100%
inactive: inhibition [2] 30% | inhibition [3] 5% | outcome [5] | outcome [6] | outcome [7] | outcome [8]

Cc1ccc(S(=O)(=O)NC2=NC(C)(C)N(OCc3ccc(Cl)c(Cl)c3)C(N)=N2)cc1
active: growth inhibition [4] 88%
inactive: growth inhibition [1] -3% | inhibition [2] -5% | inhibition [3] 3% | outcome [5] | outcome [6] | outcome [7] | outcome [8]

O=C(NC1CC1)c1ccc(N2CCC(Cc3ccccc3)CC2)c([N+](=O)[O-])c1
inactive: inhibition [2] 12% | inhibition [3] -1% | outcome [5] | outcome [6] | outcome [7] | outcome [8]
active: growth inhibition [1] 83% | growth inhibition [4] 96%

COc1ccc(C(=O)N2CCC3(CC2)C(=O)N(CC(=O)NC2CCCCC2)CN3c2ccccc2)c(OC)c1
inactive: inhibition [2] 4% | inhibition [3] 3% | outcome [5] | outcome [6] | outcome [7] | outcome [8]
active: growth inhibition [1] 99% | growth inhibition [4] 100%

COc1cc(Cc2cnc(N)nc2N)ccc1OCC(=O)Nc1ccc(C)cc1
active: growth inhibition [4] 95%
inactive: growth inhibition [1] 18% | inhibition [2] 10% | inhibition [3] -2% | outcome [5] | outcome [6] | outcome [7] | outcome [8]

Cc1cccc2[nH]c(-c3ccc(-c4cccc(NC(=O)Nc5ccc(Cl)c(Cl)c5)c4)s3)nc12
inactive: growth inhibition [1] 36% | inhibition [2] 46% | inhibition [3] -1% | outcome [5] | outcome [6] | outcome [7] | outcome [8]
active: growth inhibition [4] 101%

O=C(NCC(=O)N1CCC[C@H]1C(=O)O)[C@@H](Cc1ccccc1)NC(=O)[C@@H]1CCCN1C(=O)CCCc1ccc(O)cc1 ({Butanoyl(4-(4-HOPh))}-P[dF]GP-OH)
inactive: growth inhibition [1] 1% | inhibition [2] 1% | inhibition [3] 3% | outcome [5] | outcome [6] | outcome [7] | outcome [8]
active: growth inhibition [4] 81%

Cc1ccc(C)c(Cn2ccc3nc(Cl)nc(Cl)c32)c1
active: growth inhibition [1] 68% | growth inhibition [4] 95%
inactive: inhibition [2] -10% | inhibition [3] -2% | outcome [5] | outcome [6] | outcome [7] | outcome [8]

COc1ccc2nc3cc(Cl)ccc3c(NCCCN3CCNCC3)c2c1
inactive: inhibition [2] 18% | inhibition [3] -3% | outcome [5] | outcome [6] | outcome [7] | outcome [8]
active: growth inhibition [1] 74% | growth inhibition [4] 104%

Fc1ccc(Nc2ccnc3cc(-c4ccc(CN5CCOCC5)o4)ccc23)c(Cl)c1
inactive: inhibition [2] 42% | inhibition [3] 5% | outcome [5] | outcome [6] | outcome [7] | outcome [8]
active: growth inhibition [1] 100% | growth inhibition [4] 101%

Cc1cc2cc(NC(=O)Nc3ccnc4ccccc34)ccc2n1C
active: growth inhibition [4] 90%
inactive: growth inhibition [1] 33% | inhibition [2] 17% | inhibition [3] 4% | outcome [5] | outcome [6] | outcome [7] | outcome [8]

N=c1n(CCN2CCCCC2)c2ccccc2n1CC(O)c1ccc(Cl)c(Cl)c1 (stereo not drawn)
active: growth inhibition [1] 97% | inhibition [2] 50% | growth inhibition [4] 97%
inactive: inhibition [3] -2% | outcome [5] | outcome [6] | outcome [7] | outcome [8]

CN1CCN(c2ccc(Nc3c4ccccc4nc4ccccc34)cc2)CC1
active: growth inhibition [1] 94% | growth inhibition [4] 100%
inactive: inhibition [2] -3% | inhibition [3] -4% | outcome [5] | outcome [6] | outcome [7] | outcome [8]

O=C(c1ccc(F)c2ccccc12)N1CCc2cc3nccc(N4CCN5CCC[C@H]5C4)c3cc21
inactive: inhibition [2] -8% | inhibition [3] -5% | outcome [5] | outcome [6] | outcome [7] | outcome [8]
active: growth inhibition [1] 54% | growth inhibition [4] 90%

O=C(Nc1cccc(-c2cccc(-c3nc4ccc(C(F)(F)F)cc4[nH]3)c2)c1)c1ccc(=O)[nH]n1
inactive: growth inhibition [1] 26% | inhibition [3] 0% | outcome [5] | outcome [6] | outcome [7] | outcome [8]
active: inhibition [2] 63% | growth inhibition [4] 103%

COc1ccc(CCN2CCC(NCc3cccc(N(C)C)c3)CC2)cc1
inactive: growth inhibition [1] 7% | inhibition [2] 18% | inhibition [3] 2% | outcome [5] | outcome [6] | outcome [7] | outcome [8]
active: growth inhibition [4] 98%
